# According to the supplement of paper PMC8728848:
# Only a selection was taken, and the strongest signals are over-represented in it overall.
# Key:
# Assay in all cases: glycan array binding signal (z-score within array); higher = stronger binding
# Settings in all cases: glycan notation: IUPAC condensed, linker removed
# [1] = molecular target: Fuc(a1-2)[Gal(a1-3)]Gal(b1-4)GlcNAc(b1-3)GalNAc
# Method in brief: (§1)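 Columns mapping to the same glycan were averaged after glycan names were converted to IUPAC-condensed notation. The data come from 3228 arrays in the Consortium for Functional Glycomics database, limited to those with an available protein sequence. Binding is reported as a within-array Z-score averaged across arrays of one protein sequence and across linkers.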
# [2] = molecular target: Gal(a1-3)Gal(b1-3)GlcNAc(b1-3)GalNAc
# Method in brief: as §1
# [3] = molecular target: Gal(a1-4)Gal(b1-4)Glc
# Method in brief: as §1
# [4] = molecular target: Gal(a1-6)Glc
# Method in brief: as §1
# [5] = molecular target: Gal(b1-3)GlcNAc(a1-6)Gal(b1-4)GlcNAc
# Method in brief: as §1
# [6] = molecular target: Gal(b1-3)GlcNAc(b1-2)Man(a1-3)[Gal(b1-3)GlcNAc(b1-2)Man(a1-6)]Man(b1-4)GlcNAc(b1-4)GlcNAc
# Method in brief: as §1
# [7] = molecular target: Gal(b1-3)GlcNAc(b1-3)GalNAc
# Method in brief: as §1
# [8] = molecular target: Gal(b1-3)[Fuc(a1-4)]GlcNAc(b1-3)Gal(b1-4)[Fuc(a1-3)]GlcNAc
# Method in brief: as §1
# [9] = molecular target: Gal(b1-3)[GlcNAc(b1-6)]GalNAc
# Method in brief: as §1
# [10] = molecular target: Gal(b1-4)GlcNAc(b1-2)Man(a1-3)Man(b1-4)GlcNAc(b1-4)GlcNAc
# Method in brief: as §1
# [11] = molecular target: Gal(b1-4)GlcNAc(b1-2)Man(a1-3)[Gal(b1-4)GlcNAc(b1-2)Man(a1-6)]Man(b1-4)GlcNAc(b1-4)GlcNAc
# Method in brief: as §1
# [12] = molecular target: Gal(b1-4)GlcNAc(b1-2)Man(a1-3)[Gal(b1-4)GlcNAc(b1-2)Man(a1-6)]Man(b1-4)GlcNAc(b1-4)[Fuc(a1-6)]GlcNAc
# Method in brief: as §1
# [13] = molecular target: Gal(b1-4)GlcNAc(b1-2)Man(a1-3)[Gal(b1-4)GlcNAc(b1-2)][GlcNAc(b1-4)]Man(b1-4)GlcNAc(b1-4)GlcNAc
# Method in brief: as §1
# [14] = molecular target: Gal(b1-4)GlcNAc(b1-2)Man(a1-3)[GlcNAc(b1-2)Man(a1-6)]Man(b1-4)GlcNAc(b1-4)GlcNAc
# Method in brief: as §1
# [15] = molecular target: Gal(b1-4)GlcNAc(b1-2)Man(a1-3)[Man(a1-6)]Man(b1-4)GlcNAc(b1-4)GlcNAc
# Method in brief: as §1
# [16] = molecular target: Gal3S6S(b1-4)GlcNAc6S
# Method in brief: as §1
# [17] = molecular target: Gal6S(b1-4)GlcNAc
# Method in brief: as §1
# [18] = molecular target: GalNAc(b1-6)GalNAc
# Method in brief: as §1
# [19] = molecular target: Glc(a1-6)Glc(a1-6)Glc
# Method in brief: as §1
# [20] = molecular target: GlcA(b1-3)Gal
# Method in brief: as §1
# [21] = molecular target: GlcNAc(b1-3)Gal
# Method in brief: as §1
# [22] = molecular target: GlcNAc(b1-4)GlcNAc
# Method in brief: as §1
# [23] = molecular target: GlcNAc6S(b1-3)Gal(b1-4)GlcNAc
# Method in brief: as §1
# [24] = molecular target: Man(a1-2)Man(a1-2)Man(a1-6)[Man(a1-3)]Man
# Method in brief: as §1
# [25] = molecular target: Man(a1-2)Man(a1-3)[Man(a1-2)Man(a1-6)]Man(a1-6)[Man(a1-2)Man(a1-2)Man(a1-3)]Man
# Method in brief: as §1
# [26] = molecular target: Man(b1-4)GlcNAc
# Method in brief: as §1
# [27] = molecular target: Neu5Ac(a2-3)GalNAc
# Method in brief: as §1
# [28] = molecular target: Neu5Ac(a2-6)Gal(b1-4)GlcNAc(b1-2)Man(a1-3)[Man(a1-6)]Man(b1-4)GlcNAc(b1-4)GlcNAc
# Method in brief: as §1
# [29] = molecular target: Neu5Ac(a2-6)Gal(b1-4)GlcNAc(b1-2)Man(a1-6)[Gal(b1-4)GlcNAc(b1-2)Man(a1-3)]Man(b1-4)GlcNAc(b1-4)GlcNAc
# Method in brief: as §1
# [30] = molecular target: Neu5Ac(a2-6)Gal(b1-4)GlcNAc(b1-2)Man(a1-6)[GlcNAc(b1-2)Man(a1-3)]Man(b1-4)GlcNAc(b1-4)GlcNAc
# Method in brief: as §1
# [31] = molecular target: Neu5Ac(a2-6)GlcNAc(b1-4)GlcNAc(b1-4)GlcNAc
# Method in brief: as §1
# [32] = molecular target: Neu5Ac(a2-8)Neu5Ac
# Method in brief: as §1
# [33] = molecular target: Neu5Ac(a2-3)[GalNAc(b1-4)]Gal(b1-4)Glc
# Method in brief: as §1
# [34] = molecular target: Neu5Ac(a2-6)Gal(b1-4)GlcNAc(b1-3)Gal(b1-3)GlcNAc
# Method in brief: as §1
# [35] = molecular target: Neu5Ac(a2-6)Gal(b1-4)GlcNAc(b1-3)Gal(b1-4)GlcNAc
# Method in brief: as §1
# [36] = molecular target: Neu5Ac(a2-6)Gal(b1-4)GlcNAc(b1-3)Gal(b1-4)[Fuc(a1-3)]GlcNAc(b1-3)Gal(b1-4)[Fuc(a1-3)]GlcNAc
# Method in brief: as §1
# [37] = molecular target: Neu5Ac(a2-8)Neu5Ac(a2-3)[Gal(b1-3)GalNAc(b1-4)]Gal(b1-4)Glc
# Method in brief: as §1
# [38] = molecular target: Neu5Ac(a2-8)Neu5Ac(a2-8)Neu5Ac(a2-3)[GalNAc(b1-4)]Gal(b1-4)Glc
# Method in brief: as §1
# [39] = molecular target: Neu5Gc(a2-6)GalNAc
# Method in brief: as §1
# [40] = molecular target: Neu5Gc(b2-6)Gal(b1-4)GlcNAc
# Method in brief: as §1
Binder,glycan array binding signal (z-score) [1],glycan array binding signal (z-score) [2],glycan array binding signal (z-score) [3],glycan array binding signal (z-score) [4],glycan array binding signal (z-score) [5],glycan array binding signal (z-score) [6],glycan array binding signal (z-score) [7],glycan array binding signal (z-score) [8],glycan array binding signal (z-score) [9],glycan array binding signal (z-score) [10],glycan array binding signal (z-score) [11],glycan array binding signal (z-score) [12],glycan array binding signal (z-score) [13],glycan array binding signal (z-score) [14],glycan array binding signal (z-score) [15],glycan array binding signal (z-score) [16],glycan array binding signal (z-score) [17],glycan array binding signal (z-score) [18],glycan array binding signal (z-score) [19],glycan array binding signal (z-score) [20],glycan array binding signal (z-score) [21],glycan array binding signal (z-score) [22],glycan array binding signal (z-score) [23],glycan array binding signal (z-score) [24],glycan array binding signal (z-score) [25],glycan array binding signal (z-score) [26],glycan array binding signal (z-score) [27],glycan array binding signal (z-score) [28],glycan array binding signal (z-score) [29],glycan array binding signal (z-score) [30],glycan array binding signal (z-score) [31],glycan array binding signal (z-score) [32],glycan array binding signal (z-score) [33],glycan array binding signal (z-score) [34],glycan array binding signal (z-score) [35],glycan array binding signal (z-score) [36],glycan array binding signal (z-score) [37],glycan array binding signal (z-score) [38],glycan array binding signal (z-score) [39],glycan array binding signal (z-score) [40]
"ASAL (Allium sativum), P83886 (protein) MGRTTSSPKAMMRIATVAAILTILASTCMARNVLTNGEGLYAGQSLDVEQYKFIMQDDCNLVLYEYSTPIWASNTGVTGKNGCRAVMQRDGNFVVYDVNGRPVWASNSVRGNGNYILVLQKDRNVVIYGSDIWSTGTYRRSVGGAVVMAMNGTVDGGSVIGPVVVNQNVTAAIRKVGTGAA",-0.201,-0.206,-0.282,-0.285,-0.252,-0.113,-0.178,-0.218,-0.267,6.55,5.54,7.04,-0.228,5.91,7.21,-0.238,-0.193,-0.24,-0.234,5.39,-0.3,-0.252,-0.065,2.53,4.09,-0.236,-0.276,0.085,4.59,5.01,-0.29,-0.25,–,–,–,–,–,–,–,–
"CVN (Nostoc ellipsosporum), P81180 (protein) LGKFSQTCYNSAIQGSVLTSTCERTNGGYNTSSIDLNSVIENVDGSLKWQPSNFIETCRNTQLAGSSELAAECKTRAQQFVSTKINLDDHIANIDGTLKYE",–,–,–,–,–,–,–,–,–,–,–,–,–,–,–,–,–,–,–,–,–,–,–,–,–,–,–,–,–,–,–,–,-0.305,-0.302,-0.284,0.537,-0.246,-0.237,-0.308,-0.306
